Assay outcomes as filed in PubChem.
PP1 counter = counter-screen for PP5 inhibitors: inhibitors of human PP1-alpha; P62136; purified PP1alpha, OMFP fluorescence; inhibition, % at 6.7 µM; actives 0.9% (n = 320,000);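 active = inhibition above the mean inhibition of all tested compounds plus 3 SD, computed separately for each screening campaign, cut at about 15% in these data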
Exocytosis inh = blocks lytic granule exocytosis; TALL-104 LAMP-1 surface exposure, flow cytometry; cells stimulated with thapsigargin and PMA; inhibition, % at 10 µM; actives 0.66% (n = 360,000);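 active = inhibition above about 55%, limit read from the data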
GRK2 inh = inhibitors of human GRK2 displacing RNA aptamer; P25098; bead flow cytometry, FAM-aptamer displacement from GRK2; inhibition of aptamer binding, % at 10 µM; actives 0.59% (n = 330,000); AID 488847;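 active = inhibition of aptamer binding above 40%, roughly 3 SD of noise, on plates passing a quality check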;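 note: median bead fluorescence of bound FAM aptamer so fluorescent compounds give negative values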
NadD block = blocks S. aureus nicotinate mononucleotide adenylyltransferase | purified NadD enzyme, colorimetric absorbance read-out | actives 0.78% (n = 360,000) | inhibition, % at 20 µM; in the data active = inhibition above about 26%
Beta2AR agonist = activates human beta-2 adrenergic receptor causing internalization. P07550. Am2.2-beta2AR cells, FAP receptor internalization, flow cytometry. response, % (test concentration not listed). actives 0.43% (n = 340,000). AID 504454;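 active = response above a set limit, near 3 SD of response in nonfluorescent compounds, cut at about 42% in these data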
GRK2 inh confirm = human GRK2 inhibition confirmation, cherry pick 1; shares compounds with GRK2 inh; aptamer displacement, % at 10 µM; actives 4% (n = 2,000); bead-bound GRK2, FAM-aptamer displacement, flow cytometry;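 active = aptamer displacement above 40%, near three times the noise of non-fluorescent compounds, on plates passing quality checks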;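 note: negative values mostly reflect intrinsic compound fluorescence rather than true enhancement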
FAM quench CP1 = quenches fluorescent RNA aptamer, GRK2 hit artifact; fluorescence response (% of DMSO), % at 10 µM; shares compounds with GRK2 inh; Carboxyfluorescein RNA aptamer on beads, flow cytometry quenching; stronger effect = lower value; AID 504580; 2,000 tested, under 10 active;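 active = compounds that quench the bead-bound fluorescent RNA probe, cutting fluorescence to under half of the solvent control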;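 note: counterscreen run without GRK2 so only probe quenching by compound is measured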
GRK2 CP2 = human GRK2 inhibition confirmation, cherry pick 2 | inhibition of aptamer binding, % at 10 µM | bead-bound GRK2, FAM-aptamer displacement, flow cytometry | shares compounds with GRK2 inh | 360 tested, under 10 active;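 active = inhibition of aptamer binding above 40%, about triple the noise seen with nonglowing compounds, on plates passing quality control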;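 note: negative values mostly come from compounds that fluoresce themselves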
FAM quench SP = counter-screen for GRK2 binding hits: quenchers of fluorescent RNA aptamer | shares compounds with GRK2 inh | carboxyfluorescein RNA aptamer beads, flow cytometry quenching; stronger effect = lower value | fluorescence response vs DMSO, % at 10 µM | 360 tested, under 10 active;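 active = response vs DMSO under 50%, meaning signal dropped by over half, treated as fluorescence quencher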;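 note: labelled aptamer on streptavidin beads without GRK2 as a quench counter-screen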
B2AR ag CP1 = agonists of human beta-2 adrenergic receptor. shares compounds with Beta2AR agonist. Am2.2-beta2AR cells, FAP surface receptor, flow cytometry; stronger effect = lower value. percent response (surface receptor), % at 10 µM. actives 25% (n = 1,100). AID 540358;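 active = surface receptor percent response at or below 58%, roughly 3 SD from nonfluorescent compounds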
B2AR FAP counter = counter-screen for beta-2AR agonists: fluorescence in Am2.2 cells; 1,100 tested, under 10 active; FAP fluorogen flow cytometry, fluorescence counterscreen; stronger effect = lower value; calls only at 10 µM; shares compounds with Beta2AR agonist;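 active = percent response below a set limit in fluorescence channel 1 and below 50% in channel 8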
NadD conf = confirmation of Staphylococcus aureus NadD inhibitors. purified S. aureus NadD, colorimetric enzyme assay. inhibition, % at 20 µM. shares compounds with NadD block. actives 13% (n = 2,000); in the data active = inhibition mostly above about 42%, no sharp cut-off; inactive = mostly below about 42%
Granule exo CP1 = lytic granule exocytosis inhibition | inhibition, % at 10 µM | actives 11% (n = 1,500) | shares compounds with Exocytosis inh | TALL-104 cells, LAMP-1 externalization, flow cytometry; stimulated with PMA plus thapsigargin; in the data active = inhibition above about 60%
Large screens that a line does not name were inactive (follow-up assays come after a bar, where shown). Hits are enriched below; roughly 2.9% of the tested compounds scored in any of these assays.

COc1ccccc1-c1cc(C(F)(F)F)nc(S(=O)(=O)CCCC(=O)NCc2ccc(F)cc2)n1	Exocytosis inh 75, GRK2 inh 48 | GRK2 inh confirm inactive | FAM quench CP1 inactive | GRK2 CP2 inactive | FAM quench SP inactive | Granule exo CP1 inactive
O=C(NCc1ccc(F)cc1F)Nc1cnccc1C(F)(F)F	none
O=[N+]([O-])c1ccccc1/C=C/C=N/n1c(-c2cc(-c3ccccc3)n[nH]2)n[nH]c1=S	GRK2 inh 69, NadD block 42 | GRK2 inh confirm inactive | FAM quench CP1 inactive | NadD conf inactive
Cc1ccc(NC(=O)c2ccc3c(c2)C(=O)N(CC2CCCO2)C3=O)cc1C (centres undefined)	none | B2AR ag CP1 inactive | B2AR FAP counter inactive
NCCCC[C@@H]1NC(=O)c2cc([N+](=O)[O-])cc(I)c2SC[C@@H](C(N)=O)NC(=O)[C@H](Cc2ccc(O)cc2)NC1=O	GRK2 inh 69, NadD block 42 | GRK2 inh confirm inactive | FAM quench CP1 inactive | NadD conf inactive
COc1cc(OC)nc(NC(=O)CSc2nnc(-c3ccccc3)n2C2CCCCC2)n1	Beta2AR agonist 97 | B2AR ag CP1 19 | B2AR FAP counter inactive
COc1ccccc1-n1c(SCC(=O)N2CCOCC2)nc2ccccc2c1=O	none
O=C(NCc1ccc2c(c1)OCO2)c1ccc(N2C(=O)C3CCCCC3C2=O)cc1 (centres undefined)	none
CCn1c(=O)c2cc(C(=O)NCCC(C)C)sc2c2ccccc21	Exocytosis inh 71, GRK2 inh 51 | FAM quench CP1 inactive | Granule exo CP1 inactive
CN(C)CCCN(C(=O)CCSc1ccccc1)c1nc2cc3c(cc2s1)OCO3	Exocytosis inh 60, GRK2 inh 68 | GRK2 inh confirm inactive | FAM quench CP1 inactive | Granule exo CP1 70
CN1c2ccccc2C(C)(C)C12CC(c1cccc(S(=O)(=O)N3CCCC3)c1)=NO2 (centres undefined)	none
COc1ccccc1NC(=O)c1ccccc1Oc1ccccc1	Exocytosis inh 68, GRK2 inh 41 | GRK2 inh confirm inactive | FAM quench CP1 inactive | Granule exo CP1 inactive
O=C(COc1ccc(S(=O)(=O)N2CCOCC2)cc1)Nc1ccccc1Cl	none | B2AR ag CP1 inactive | B2AR FAP counter inactive
COc1ccc(Cl)cc1C(=O)NNC(=S)NC(=O)c1cc(-c2ccccc2)nc2ccccc12	GRK2 inh 43, NadD block 61 | GRK2 inh confirm inactive | FAM quench CP1 inactive | NadD conf inactive
O=C(NC1CC1)c1cccc(Nc2ccc(-c3ccc4c(c3)OCCO4)nn2)c1	Exocytosis inh 71 | GRK2 inh confirm inactive | FAM quench CP1 inactive | Granule exo CP1 inactive
O=C(c1ccc(F)cc1)N1CCC(C(=O)N2CCN(S(=O)(=O)c3cccc(Cl)c3)CC2)CC1	none
C/C(=N\O)C(C)(C)Nc1cccc(Br)c1	none
